Experiment [1] has as its target Sphingosine kinase 1 (Homo sapiens) (UniProt Q9NYA1). As to conditions: at 1 µM.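 Note: mean SPHK1 inhibition value reported from the GSK PKIS kinase panel screen.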
Experiment [2] concerns the target T1, Sphingosine kinase 2 (Homo sapiens) (UniProt Q9NRA0).
T1 sequence (whole entry): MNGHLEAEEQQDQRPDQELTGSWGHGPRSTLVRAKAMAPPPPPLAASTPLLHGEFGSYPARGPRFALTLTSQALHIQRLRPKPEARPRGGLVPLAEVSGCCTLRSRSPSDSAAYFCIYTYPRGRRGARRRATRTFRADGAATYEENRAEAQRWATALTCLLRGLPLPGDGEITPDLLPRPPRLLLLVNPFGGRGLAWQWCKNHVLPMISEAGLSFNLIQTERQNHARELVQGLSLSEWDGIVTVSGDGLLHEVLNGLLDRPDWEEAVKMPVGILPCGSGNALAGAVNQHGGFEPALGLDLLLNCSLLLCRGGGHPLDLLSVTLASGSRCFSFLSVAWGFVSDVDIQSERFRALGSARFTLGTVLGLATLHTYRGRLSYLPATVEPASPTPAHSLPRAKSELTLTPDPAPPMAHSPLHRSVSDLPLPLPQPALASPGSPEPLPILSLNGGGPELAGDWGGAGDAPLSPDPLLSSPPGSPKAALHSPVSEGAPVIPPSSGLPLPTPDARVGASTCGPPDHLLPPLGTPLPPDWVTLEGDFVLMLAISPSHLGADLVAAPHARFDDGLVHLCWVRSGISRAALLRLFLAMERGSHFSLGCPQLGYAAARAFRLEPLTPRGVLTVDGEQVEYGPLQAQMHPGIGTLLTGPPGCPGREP
As to conditions: at 0.1 µM.

Experiment [3] addresses T1, Sphingosine kinase 2 (Homo sapiens). As to conditions: at 1 µM.
The target of experiment [4] is Casein kinase II subunit alpha (Homo sapiens) (UniProt P68400). As to conditions: at 0.1 µM.
Casein kinase II subunit alpha (Homo sapiens), sequence (P68400 whole entry, looked up): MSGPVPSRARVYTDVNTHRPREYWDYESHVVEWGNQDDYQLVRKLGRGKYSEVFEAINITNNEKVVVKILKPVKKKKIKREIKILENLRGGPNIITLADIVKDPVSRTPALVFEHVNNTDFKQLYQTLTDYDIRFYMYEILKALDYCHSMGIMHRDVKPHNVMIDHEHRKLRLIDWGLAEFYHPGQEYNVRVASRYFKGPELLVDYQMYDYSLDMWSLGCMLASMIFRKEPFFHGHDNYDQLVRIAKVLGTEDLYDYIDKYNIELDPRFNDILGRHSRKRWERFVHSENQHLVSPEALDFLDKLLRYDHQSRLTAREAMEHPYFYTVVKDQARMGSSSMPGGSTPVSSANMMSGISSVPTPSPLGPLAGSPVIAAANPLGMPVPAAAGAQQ
Experiment [5] shares this target. As to conditions: at 1 µM.
The target in experiment [6] is T2, Inhibitor of nuclear factor kappa-B kinase subunit alpha (Homo sapiens) (UniProt O15111).
T2 sequence (whole entry): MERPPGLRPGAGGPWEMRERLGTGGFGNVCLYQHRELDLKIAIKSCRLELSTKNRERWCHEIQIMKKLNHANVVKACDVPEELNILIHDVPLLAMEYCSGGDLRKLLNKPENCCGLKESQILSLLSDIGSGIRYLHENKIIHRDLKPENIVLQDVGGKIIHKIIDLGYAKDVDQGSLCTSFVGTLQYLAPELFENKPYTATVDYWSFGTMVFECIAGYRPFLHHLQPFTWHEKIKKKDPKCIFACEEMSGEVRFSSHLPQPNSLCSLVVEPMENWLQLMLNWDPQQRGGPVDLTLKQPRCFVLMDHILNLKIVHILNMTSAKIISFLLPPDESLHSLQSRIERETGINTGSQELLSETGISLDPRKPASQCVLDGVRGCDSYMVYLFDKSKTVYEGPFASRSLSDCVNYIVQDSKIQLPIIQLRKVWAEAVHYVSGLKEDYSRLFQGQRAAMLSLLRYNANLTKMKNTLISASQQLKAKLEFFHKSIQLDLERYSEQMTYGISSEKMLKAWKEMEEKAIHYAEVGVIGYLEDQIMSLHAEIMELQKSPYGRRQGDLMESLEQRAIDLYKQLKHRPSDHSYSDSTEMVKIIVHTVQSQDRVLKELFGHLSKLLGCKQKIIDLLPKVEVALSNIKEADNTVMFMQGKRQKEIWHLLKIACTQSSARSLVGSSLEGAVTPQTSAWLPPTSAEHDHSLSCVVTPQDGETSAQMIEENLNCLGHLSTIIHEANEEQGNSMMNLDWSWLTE
To be noted: at 0.1 µM.

In experiment [7] the target is T2, Inhibitor of nuclear factor kappa-B kinase subunit alpha (Homo sapiens). As to conditions: at 1 µM.
The target in experiment [8] is T3, Inhibitor of nuclear factor kappa-B kinase subunit beta (Homo sapiens) (UniProt O14920).
T3 sequence (whole entry): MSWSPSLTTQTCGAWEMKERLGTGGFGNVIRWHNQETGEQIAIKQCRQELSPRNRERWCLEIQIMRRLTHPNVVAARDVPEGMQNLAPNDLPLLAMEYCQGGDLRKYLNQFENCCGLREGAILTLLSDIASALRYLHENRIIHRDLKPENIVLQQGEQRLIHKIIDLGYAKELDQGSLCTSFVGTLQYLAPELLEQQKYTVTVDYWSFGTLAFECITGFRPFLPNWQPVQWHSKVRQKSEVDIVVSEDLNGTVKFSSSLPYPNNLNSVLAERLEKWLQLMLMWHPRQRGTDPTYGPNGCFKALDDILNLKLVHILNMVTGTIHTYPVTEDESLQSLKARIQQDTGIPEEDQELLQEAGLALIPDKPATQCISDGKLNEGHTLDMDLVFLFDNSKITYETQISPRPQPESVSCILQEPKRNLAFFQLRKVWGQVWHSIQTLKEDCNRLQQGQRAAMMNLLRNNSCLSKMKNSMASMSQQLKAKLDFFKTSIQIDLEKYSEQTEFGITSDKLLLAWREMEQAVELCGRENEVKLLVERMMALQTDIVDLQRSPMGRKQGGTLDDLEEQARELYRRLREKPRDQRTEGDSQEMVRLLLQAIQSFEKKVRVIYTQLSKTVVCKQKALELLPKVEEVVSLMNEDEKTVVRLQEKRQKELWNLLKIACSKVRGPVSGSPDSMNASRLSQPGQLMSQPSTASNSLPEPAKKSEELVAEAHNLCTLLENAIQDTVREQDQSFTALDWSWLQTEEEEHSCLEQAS
To be noted: at 0.1 µM.

Experiment [9] addresses T3, Inhibitor of nuclear factor kappa-B kinase subunit beta (Homo sapiens). As to conditions: at 1 µM.
The target in experiment [10] is T4, Inhibitor of nuclear factor kappa-B kinase subunit epsilon (Homo sapiens) (UniProt Q14164).
T4 sequence (whole entry): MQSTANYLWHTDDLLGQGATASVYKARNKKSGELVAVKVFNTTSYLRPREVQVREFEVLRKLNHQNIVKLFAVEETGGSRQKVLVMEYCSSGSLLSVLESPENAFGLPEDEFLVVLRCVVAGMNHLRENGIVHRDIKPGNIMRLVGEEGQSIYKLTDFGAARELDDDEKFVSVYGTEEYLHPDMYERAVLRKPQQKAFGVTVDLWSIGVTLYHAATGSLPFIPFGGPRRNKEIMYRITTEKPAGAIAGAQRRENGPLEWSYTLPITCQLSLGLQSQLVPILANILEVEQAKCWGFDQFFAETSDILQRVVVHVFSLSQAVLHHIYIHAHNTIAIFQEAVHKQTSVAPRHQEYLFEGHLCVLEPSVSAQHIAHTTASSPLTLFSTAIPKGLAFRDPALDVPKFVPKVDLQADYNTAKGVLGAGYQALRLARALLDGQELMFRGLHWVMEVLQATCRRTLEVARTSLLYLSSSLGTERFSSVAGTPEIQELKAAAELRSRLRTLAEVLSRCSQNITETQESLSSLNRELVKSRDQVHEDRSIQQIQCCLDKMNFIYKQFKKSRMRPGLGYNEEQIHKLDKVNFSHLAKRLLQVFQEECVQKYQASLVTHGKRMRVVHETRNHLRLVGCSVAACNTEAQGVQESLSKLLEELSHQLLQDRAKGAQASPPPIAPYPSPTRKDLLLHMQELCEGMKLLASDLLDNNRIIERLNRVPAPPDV
To be noted: at 0.1 µM.

For experiment [11], the target named is T4, Inhibitor of nuclear factor kappa-B kinase subunit epsilon (Homo sapiens). To be noted: at 1 µM.
Experiment [12] concerns the target T5, Serine/threonine-protein kinase Nek1 (Homo sapiens) (UniProt Q96PY6).
T5 sequence (whole entry): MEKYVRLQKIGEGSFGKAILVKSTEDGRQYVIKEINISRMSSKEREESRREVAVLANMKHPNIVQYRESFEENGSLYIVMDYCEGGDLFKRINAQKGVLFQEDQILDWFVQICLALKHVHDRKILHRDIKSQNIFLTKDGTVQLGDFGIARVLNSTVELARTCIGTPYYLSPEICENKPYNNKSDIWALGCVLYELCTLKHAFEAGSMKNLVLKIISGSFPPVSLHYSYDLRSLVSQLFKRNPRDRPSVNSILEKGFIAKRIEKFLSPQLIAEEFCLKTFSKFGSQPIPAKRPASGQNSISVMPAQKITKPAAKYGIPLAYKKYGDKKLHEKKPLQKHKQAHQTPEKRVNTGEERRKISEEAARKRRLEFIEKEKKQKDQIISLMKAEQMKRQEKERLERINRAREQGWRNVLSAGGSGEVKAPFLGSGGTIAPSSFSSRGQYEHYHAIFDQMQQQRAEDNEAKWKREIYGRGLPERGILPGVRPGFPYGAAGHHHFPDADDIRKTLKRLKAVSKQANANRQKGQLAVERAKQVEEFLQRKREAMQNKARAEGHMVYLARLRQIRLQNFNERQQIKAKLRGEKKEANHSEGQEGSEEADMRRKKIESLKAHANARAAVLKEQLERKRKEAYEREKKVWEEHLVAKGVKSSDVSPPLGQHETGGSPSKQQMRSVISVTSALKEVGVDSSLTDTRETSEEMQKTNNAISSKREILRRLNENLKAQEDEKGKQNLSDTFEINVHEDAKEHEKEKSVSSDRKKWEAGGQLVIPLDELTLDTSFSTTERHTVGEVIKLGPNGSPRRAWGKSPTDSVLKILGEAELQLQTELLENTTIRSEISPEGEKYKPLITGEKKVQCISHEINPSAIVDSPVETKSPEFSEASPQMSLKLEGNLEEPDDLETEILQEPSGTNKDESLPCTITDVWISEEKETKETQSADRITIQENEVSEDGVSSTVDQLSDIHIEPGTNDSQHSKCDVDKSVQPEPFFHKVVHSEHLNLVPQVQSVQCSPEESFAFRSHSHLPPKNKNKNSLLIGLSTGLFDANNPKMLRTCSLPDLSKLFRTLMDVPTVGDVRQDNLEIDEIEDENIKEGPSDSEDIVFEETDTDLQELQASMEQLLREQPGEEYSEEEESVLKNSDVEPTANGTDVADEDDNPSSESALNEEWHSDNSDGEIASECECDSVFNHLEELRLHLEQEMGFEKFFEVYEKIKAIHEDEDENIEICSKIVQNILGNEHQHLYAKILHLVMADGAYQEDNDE
As to conditions: at 0.1 µM.

The target of experiment [13] is T5, Serine/threonine-protein kinase Nek1 (Homo sapiens). As to conditions: at 1 µM.
In experiment [14] the target is T6, Serine/threonine-protein kinase Nek2 (Homo sapiens) (UniProt P51955).
T6 sequence (whole entry): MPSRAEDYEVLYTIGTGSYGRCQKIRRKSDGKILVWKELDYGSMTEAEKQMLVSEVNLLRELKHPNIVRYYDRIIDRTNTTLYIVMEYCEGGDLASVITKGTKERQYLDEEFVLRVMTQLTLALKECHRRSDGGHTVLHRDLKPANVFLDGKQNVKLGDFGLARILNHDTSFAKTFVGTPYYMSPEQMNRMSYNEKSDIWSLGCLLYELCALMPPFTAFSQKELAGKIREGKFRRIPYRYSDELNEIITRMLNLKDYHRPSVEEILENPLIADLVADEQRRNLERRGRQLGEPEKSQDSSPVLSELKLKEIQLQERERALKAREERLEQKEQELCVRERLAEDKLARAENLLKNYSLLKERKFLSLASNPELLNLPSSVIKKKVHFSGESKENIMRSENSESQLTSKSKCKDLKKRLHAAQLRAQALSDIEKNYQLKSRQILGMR
To be noted: at 0.1 µM.

For experiment [15], the target named is T6, Serine/threonine-protein kinase Nek2 (Homo sapiens). As to conditions: at 1 µM.
Experiment [16] addresses Serine/threonine-protein kinase Nek6 (Homo sapiens) (UniProt Q9HC98). To be noted: at 0.1 µM.
Experiment [17] shares this target. To be noted: at 1 µM.
Experiment [18] has as its target Serine/threonine-protein kinase Nek7 (Homo sapiens) (UniProt Q8TDX7). As to conditions: at 0.1 µM.
For experiment [19] the target is unchanged. As to conditions: at 1 µM.
Experiment [20] addresses T7, Serine/threonine-protein kinase Nek9 (Homo sapiens) (UniProt Q8TD19).
T7 sequence (whole entry): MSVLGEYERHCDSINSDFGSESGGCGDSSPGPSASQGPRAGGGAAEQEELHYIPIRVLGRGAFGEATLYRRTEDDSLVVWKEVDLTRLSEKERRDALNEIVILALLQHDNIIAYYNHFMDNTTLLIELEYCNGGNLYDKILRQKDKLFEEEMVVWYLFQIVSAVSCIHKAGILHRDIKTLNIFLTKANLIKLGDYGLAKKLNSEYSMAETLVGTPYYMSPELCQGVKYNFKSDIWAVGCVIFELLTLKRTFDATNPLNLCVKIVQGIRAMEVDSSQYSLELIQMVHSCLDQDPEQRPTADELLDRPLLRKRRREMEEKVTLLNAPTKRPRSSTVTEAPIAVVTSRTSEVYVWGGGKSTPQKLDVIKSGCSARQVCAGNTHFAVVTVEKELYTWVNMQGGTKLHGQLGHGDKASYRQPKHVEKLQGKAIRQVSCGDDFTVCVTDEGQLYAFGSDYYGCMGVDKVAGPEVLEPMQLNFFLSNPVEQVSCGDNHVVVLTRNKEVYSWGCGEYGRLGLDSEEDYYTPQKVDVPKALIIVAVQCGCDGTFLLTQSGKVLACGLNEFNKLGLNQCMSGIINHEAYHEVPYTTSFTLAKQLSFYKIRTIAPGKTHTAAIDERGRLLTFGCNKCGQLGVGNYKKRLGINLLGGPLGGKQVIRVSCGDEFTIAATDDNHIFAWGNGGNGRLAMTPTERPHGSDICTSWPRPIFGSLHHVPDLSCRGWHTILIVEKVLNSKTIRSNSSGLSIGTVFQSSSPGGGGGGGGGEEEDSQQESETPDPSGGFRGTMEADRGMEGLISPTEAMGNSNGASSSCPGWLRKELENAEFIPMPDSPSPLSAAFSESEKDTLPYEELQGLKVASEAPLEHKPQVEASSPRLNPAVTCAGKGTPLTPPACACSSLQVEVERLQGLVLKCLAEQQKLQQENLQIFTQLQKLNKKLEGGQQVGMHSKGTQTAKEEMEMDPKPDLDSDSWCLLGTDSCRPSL
To be noted: at 0.1 µM.

Data on one molecule can be found in ChEMBL document CHEMBL1961873, “Compounds: GSK PKIS; Assays: Nanosyn kinase panel” (2012).

Serine/threonine-protein kinase Nek7 (Homo sapiens), sequence (Q8TDX7 whole entry, looked up): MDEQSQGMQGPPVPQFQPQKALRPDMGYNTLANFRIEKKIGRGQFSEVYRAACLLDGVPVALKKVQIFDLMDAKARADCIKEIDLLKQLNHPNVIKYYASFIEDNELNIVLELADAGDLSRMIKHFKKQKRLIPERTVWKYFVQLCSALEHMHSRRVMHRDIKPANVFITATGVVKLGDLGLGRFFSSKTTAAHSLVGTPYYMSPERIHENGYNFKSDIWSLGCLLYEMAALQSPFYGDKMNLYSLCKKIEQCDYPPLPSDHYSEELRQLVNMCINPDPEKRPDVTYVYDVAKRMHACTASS
Serine/threonine-protein kinase Nek6 (Homo sapiens), sequence (Q9HC98 whole entry): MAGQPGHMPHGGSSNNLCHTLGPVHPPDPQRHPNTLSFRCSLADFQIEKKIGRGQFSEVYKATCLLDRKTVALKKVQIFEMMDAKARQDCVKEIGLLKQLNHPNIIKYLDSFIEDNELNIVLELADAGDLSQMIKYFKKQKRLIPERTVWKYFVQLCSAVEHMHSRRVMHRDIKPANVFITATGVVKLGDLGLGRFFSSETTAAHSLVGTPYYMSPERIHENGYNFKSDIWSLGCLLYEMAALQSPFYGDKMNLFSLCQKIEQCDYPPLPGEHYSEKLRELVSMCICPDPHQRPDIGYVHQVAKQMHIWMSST
Sphingosine kinase 1 (Homo sapiens), sequence (Q9NYA1 whole entry): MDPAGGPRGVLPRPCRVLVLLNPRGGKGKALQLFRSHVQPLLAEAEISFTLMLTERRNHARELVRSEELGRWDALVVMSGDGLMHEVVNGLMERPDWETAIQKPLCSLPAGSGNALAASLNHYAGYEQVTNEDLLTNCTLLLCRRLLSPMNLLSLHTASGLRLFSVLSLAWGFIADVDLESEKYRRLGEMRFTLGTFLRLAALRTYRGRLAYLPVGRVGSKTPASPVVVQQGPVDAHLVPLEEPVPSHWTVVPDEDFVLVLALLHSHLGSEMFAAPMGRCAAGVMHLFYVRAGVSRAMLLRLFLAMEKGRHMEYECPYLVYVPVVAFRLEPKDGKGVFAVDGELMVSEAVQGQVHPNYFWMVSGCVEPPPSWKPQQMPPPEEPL

In the case of `O=C1Nc2ccccc2/C1=C/Nc1ccc(-n2cncn2)cc1`, the inhibition (in general, the relative decrease from the control value, in per cent) in experiment [1] is -4.72%; in experiment [2] it was -0.36%; in experiment [3] it was 1.3%; in experiment [4], 7.12%; in [5], 12.8%; in [6], 11.8%. Also, the inhibition in experiment [7] turned out to be 2.05%; in experiment [8] it was 9.35%; in experiment [9] it was 11.4%; in [10], 7.57%; in experiment [11] it was 16.4%; in [12], 2.46%. The inhibition in experiment [13] turned out to be 5.21%; in experiment [14], 4.4%; in [15] it was 4.16%; in experiment [16] it was 4.59%; in experiment [17], 7.54%; in experiment [18], 5.44%. Further, the inhibition in [19] came to 4.4%; in [20], 5.79%.
